# Measured values from PubChem BioAssay (NCI).
# Compounds without any hit were thinned out: in the full panel of roughly 83,000, 20% have a hit.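 How to read the values: 0–100, growth inhibition (40 = 60% inhibited); 0, no net growth; -100 to 0, cell death (-40 = 40% of starting cells died; -100 = all dead).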 Unmarked numbers belong to inactive results. Active and inactive are the calls of the source. The calls were made as follows: active = growth percent below 10; inactive = the rest.
# Tests used:
# Assay in all cases: NCI-60 one-dose screen, 48 h (100 = growth as untreated, 0 = no growth, -100 = all killed)
# Conditions in all cases: 10 µM unless noted
# T-47D breast = tested on: T-47D breast
# BT-549 breast = tested on: BT-549 breast
# MDA-MB-435 melanoma = tested on: MDA-MB-435 melanoma
# SW-620 colon = tested on: SW-620 colon
# MCF7 breast = tested on: MCF7 breast
# HCT-116 colon = tested on: HCT-116 colon
# HCC-2998 colon = tested on: HCC-2998 colon
# KM12 colon = tested on: KM12 colon
Compound,growth (T-47D breast),growth (BT-549 breast),growth (MDA-MB-435 melanoma),growth (SW-620 colon),growth (MCF7 breast),growth (HCT-116 colon),growth (HCC-2998 colon),growth (KM12 colon)
Cc1ccc(NC(=O)Cn2c(Br)nc3c2c(=O)n(C)c(=O)n3C)cc1,-10.5% (active),0.261% (active),54.2%,30%,13.2%,-21.5% (active),83.7%,63.8%
COc1ccc(-c2n[nH]c(=O)c3nc(NC(=S)Nc4ccc(Oc5ccccc5)cc4)sc23)cc1,81.9%,108%,97.3%,96.8%,96.8%,91.1%,105%,93.8%
CC1(C)NCCC[C@]2(C)[C@H]3CC[C@H]4[C@H]5[C@H](C(=O)/C=C/c6cccnc6)CCC[C@]5(CO)CC[C@@]4(C)[C@]3(C)CC[C@@H]12,81.3%,88.2%,70.8%,7.51% (active),22.1%,37.2%,19.7%,39.8%
Cc1ccc(C)c2c(C)c(C(=O)Nc3cccc(-n4cccn4)c3)oc12,7.95% [50 µM] (active),61.5% [50 µM],69.9% [50 µM],70.2% [50 µM],13.2% [50 µM],50.7% [50 µM],81.2% [50 µM],56.3% [50 µM]
CCNc1nc(O)c(/C=C2\C=Nc3ncccc32)s1,-9.7% (active),-50.4% (active),-0.802% (active),6.52% (active),3.97% (active),3.99% (active),10.2%,6.24% (active)
O=C1Nc2ccccc2/C1=C\c1c[nH]c2ccc(Br)cc12,26.6%,116%,69%,93.7%,29.5%,85.8%,71.6%,12.9%
COc1ccc(Cn2cc(C(=O)N=Nc3c(O)[nH]c4c(C)cccc34)nn2)cc1,81%,103%,82%,57.5%,84.9%,7.11% (active),101%,95.6%
CN1CCN(CCOc2ccc(-c3cnc4c(-c5cccc(F)c5F)cnn4c3)cc2)CC1,85.4%,50.4%,-66.1% (active),-68.9% (active),-23.8% (active),-65% (active),101%,-68.9% (active)
C=C(C)[C@@H]1CC[C@]2(C(=O)N3CCN(C)CC3)CC[C@]3(C)[C@H](CC[C@@H]4[C@@]5(C)CC[C@H](OC(=O)c6ccccc6C(=O)O)C(C)(C)[C@@H]5CC[C@]43C)[C@@H]12,102%,111%,99.3%,101%,96.4%,90.8%,106%,106%
Cc1ccc(C=C2C(=O)NC(=O)NC2=O)cc1,113%,104%,109%,109%,98.8%,108%,112%,108%
COc1cc(-c2nc3sccn3c2-c2ccnc(NCCNS(=O)(=O)c3ccc(Cl)cc3)n2)ccc1F,1.61% (active),30.9%,9.48% (active),50.6%,17.7%,20.9%,66.5%,17%
Cc1ccc2c(-n3nc(C#N)c(C#N)c3N)cc(=O)[nH]c2c1,77%,86.9%,107%,99.3%,85.1%,76%,139%,94.8%
Cc1nc2ccccc2c(/C=C/c2ccccc2)c1C(=O)/C=C/c1ccccc1,15.6%,40.6%,-17.2% (active),-65.6% (active),17%,-43% (active),31.6%,11.6%
C=C1C(=O)O[C@H]2[C@H]1CC/C(COC(=O)/C=C\C(=O)NCc1ccc(Cn3c(=O)sn(CCCl)c3=O)cc1)=C\CC[C@@]1(C)O[C@@H]21,84.7%,85.5%,65.8%,31.2%,61.8%,68.7%,117%,97.1%
Nc1[nH]c(=S)nc2oc(-c3ccccc3)c(-c3ccccc3)c12,96.8%,106%,104%,106%,96.6%,101%,110%,98.9%
CO[C@H]1CC(=O)n2c3ccccc3c3c4c(c5c6ccccc6n1c5c32)C(=O)NC4=O,11.1%,68.6%,48.5%,32.8%,20.1%,55.6%,93.7%,29.9%

Compound,growth (T-47D breast),growth (BT-549 breast),growth (MDA-MB-435 melanoma),growth (SW-620 colon),growth (MCF7 breast),growth (HCT-116 colon),growth (HCC-2998 colon),growth (KM12 colon)
CSc1nc(C)c([N+](=O)[O-])c(N)n1,107%,98.9%,107%,104%,94.3%,91.1%,114%,99.5%
CCN1C(=O)N(CC)C2C1N=C(SCc1ccc(Cl)cc1)N2/N=C/C=C/c1ccccc1OC (stereo not drawn),41.6%,106%,-16.9% (active),74.8%,13.5%,37%,85.9%,64.6%
O=C(NC1CC(F)C1)c1cc2cccnc2n1-c1ccc(Cl)c(Cl)c1 (stereo not drawn),82.6%,101%,119%,98.4%,98.3%,94.7%,104%,98.5%
Cc1ccc(S(=O)(=O)OCCCOS(=O)(=O)c2ccc(C)cc2)cc1,99.3%,96.2%,101%,103%,91.2%,94.1%,99.7%,99.1%
C=C(CNCCO)[C@@H]1CC[C@]2(CO)CC[C@]3(C)[C@H](CC[C@@H]4[C@@]5(C)CCC(N)C(C)(C)[C@@H]5CC[C@]43C)[C@@H]12 (stereo partly drawn),-47.7% (active),65%,-44% (active),7.71% (active),-29.9% (active),7.75% (active),-37.2% (active),25.2%
CS(=O)(=O)c1nnc(-c2ccccc2)s1,44.4%,105%,96.5%,84.8%,77.8%,45.1%,103%,92.7%
C=CCn1c(SCC(=O)Nc2ccc(/C(C)=N/O)cc2)nnc1-c1cc(-c2ccc(S(N)(=O)=O)cc2)nc2ccccc12,27.4%,58.8%,67.3%,84.2%,43.3%,77.7%,101%,86.5%
NC(=O)c1c(NC(=O)c2cccs2)sc2c1CCC(=O)C2,8.16% (active),8.21% (active),43.7%,15.1%,45.1%,4.11% (active),72.9%,20.3%
CC1(C)CC(=O)c2c(nn(-c3ccc(Br)cc3)c2-c2cn(-c3ccccc3)nc2-c2cccnc2)C1,70.8%,86.9%,105%,91.4%,75.2%,85%,106%,97.1%
CC(=O)ON1CCCC(P(=O)(OCCSC(=O)C(C)(C)C)OCCSC(=O)C(C)(C)C)C1=O (stereo not drawn),14.8%,30.9%,48.5%,30.9%,13.9%,10.5%,11%,5.16% (active)
CC/C(Cc1ccccc1)=C(\c1ccc(OCCCN(C)C)cc1)c1ccc(OC(=O)NCc2ccccc2)cc1,52.7%,95%,77.6%,14.5%,15.6%,10.4%,70.4%,72.8%
CCCCNc1cc(-c2cn[nH]c2-c2cc(C)cc(OC)c2)nc(-c2cccnc2)n1,49.7%,85.3%,92.1%,107%,88.1%,91.7%,106%,93.9%
C=CN(C(=O)N1CCN(c2cc3c(cc2F)c(=O)c(C(=O)O)cn3C2CC2)CC1)c1nc(-c2ccc(OC)cc2)cs1,44.1%,14.8%,19.7%,22.2%,8.52% (active),11.4%,34.3%,21.4%
Cc1ccc(-c2nc3nc(-c4ccccc4)nc(N4CCCN(S(C)(=O)=O)CC4)c3o2)cc1,92.1%,94.2%,34.5%,44.1%,65.1%,24.4%,96.6%,86.8%
Fc1cc(Nc2ccc3c(OCCCN4CCOCC4)cccc3n2)ccc1Cl,48.2%,57.9%,32%,-32.2% (active),14.2%,3.61% (active),-58.2% (active),-21.8% (active)
